The campaign covered roughly 6,900 compounds. Fewer than 10 were called active. The call rests on the fitted dose curve; in most records, active means well fitted curve in the direction sought with a large enough effect; inconclusive means small, poorly fitted or top-dose-only effect, or another doubt; inactive means no such curve, though single readings can be large or run the other way. Not all results are given here.
These compounds were tested against Metallo-beta-lactamase type 2 (Klebsiella pneumoniae) (UniProt C7C422) (assay: qHTS to identify inhibitors of the New Delhi Metallo-beta-lactamase (NDM): primary screen against the NCATS Gemini Collection). Conditions: NDM-1 enzyme, meropenem hydrolysis, absorbance 300 nm; series mostly up to 38.4 µM.
Chain of Metallo-beta-lactamase type 2 (Klebsiella pneumoniae) (C7C422 whole entry, looked up): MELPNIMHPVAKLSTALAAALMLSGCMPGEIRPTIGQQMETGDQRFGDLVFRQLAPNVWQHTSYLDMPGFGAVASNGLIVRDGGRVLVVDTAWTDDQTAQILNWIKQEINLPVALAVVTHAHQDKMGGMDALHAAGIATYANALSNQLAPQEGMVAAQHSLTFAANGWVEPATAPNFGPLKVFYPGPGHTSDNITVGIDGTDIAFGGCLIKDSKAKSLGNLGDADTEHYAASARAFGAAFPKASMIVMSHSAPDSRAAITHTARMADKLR
From the text: Assay Submitter (PI): James Inglese Ph.D., Patricia Dranchak Ph.D., Mahesh Aitha Ph.D. Assay Development and Screening Technology Laboratory (ADST) National Center for Advancing Translational Sciences (NCATS), Rockville, MD National Institute of Health (NIH), Bethesda, Maryland The metallo-beta-lactamases (MBL) are a main antibiotic resistance mechanism evolved by bacteria. There is an urgent clinical need for MBL inhibitors to mitigate this growing threat. To support a machine-based learning study, qHTS has been used to experimentally test inhibitors identified by prediction tools.
PROTOCOL TABLE (as described by Inglese et al., 2007) SEQUENCE No. (e.g., 1, 2, 3, etc.); […] (e.g., enzyme, Incubation, Reagent, etc.); VALUE; DESCRIPTION 1; NDM-1; 4 uL of 3 nM enzyme [2 nM final] in 50 mM HEPES (pH 7.0), 1 uM […], 0.01% Tween20; Use BioRaptr to dispense into Aurora black, clear bottom low base 1536-well plates 2; Compounds; 23 nL; Use Pin Tool (Wako) to transfer DMSO control and library compounds in DMSO 3; Incubate; >30 min 4; Reagent; 2 uL of 150 uM meropenem [50 uM final] 5; Incubate; 30 min. 6; Detector; Absorbance at 300 nm (bandwidth = 5 nm, 25 flashes/well) on Tecan Infinity NOTES (numbers refer to sequence above) 1; Column 1 of each plate received assay buffer without enzyme and columns 2-48 received enzyme for a final assay concentration of 2 nM. 2; Control plate contained DMSO in columns 1, 2, 3, and 4. 3; Compound interaction with enzyme. 4; Meropenem substrate was prepared in the same assay buffer as step 1 for a final assay concentration of 50 uM and added to all wells across the assay plates. 5; Substrate interaction with enzyme, plateau phase of kinetics. 6; Default reader settings were applied for absorbance read at 300 nm, bandwidth = 5 nm, 25 flashes/well. References: Inglese J, Shamu CE, Guy RK. 2007. Reporting data from high-throughput screening of small-molecule libraries. Nat Chem Biol. doi:10.1038/nchembio0807-438 Yasgar A, Shinn P, Jadhav A, Auld D, Michael S, Zheng W, Austin CP, Inglese J, Simeonov A. 2008. Compound Management for Quantitative High-Throughput Screening. J Lab Autom 13:79 - 89. doi:10.1016/j.jala.2007.12.004

outcome, inactive:
COc1ccc2c(c1)c(CN1C[C@@H](CO)[C@H](c3nc(C)no3)C1)cn2C, Nc1nc(CCC(=O)N[C@@H]2COCC[C@H]2Oc2ccc(CO)cc2)cs1, Cc1cccc2c1O[C@H]1[C@H](CO)CN([S+](=O)([O-])c3cccs3)[C@@H]21, Cc1cccc(C(=O)N2CC[C@H]3C(=O)NCCCCCCN(Cc4ccncc4)[C@@H]3C2)c1, Fc1ccc2nc(CO[C@H]3CN(C4CCOCC4)C[C@H]3F)[nH]c2c1, O=C(c1ccccc1)N1CCC2(CC(Cc3ccccc3)=NO2)C1 (stereo unspecified), CCc1nc2c(c(-c3ccc(O)cc3)n1)CN(Cc1ccc(NC(C)=O)cc1)CC2, Cc1ncnc(N2CCN(C(=O)C3CCN(C(=O)C4CC4)CC3)CC2)c1C, O=C(CC1CCOCC1)Nc1ccc(N2CCOCC2)cc1, CCNc1ncc(C(=O)N[C@H](C2CCNCC2)C2CC(O)C2)cn1 (stereo partly specified), CCOC(=O)C1(Cc2ccccc2F)CCCN(C(=O)c2ccc3c(c2)OCCO3)C1 (stereo unspecified), O=C(NC1CC(c2nnc(CO)n2C2CC2)C1)c1ccc2c(c1)CCO2 (stereo unspecified), Nc1nc(CCCNC(=O)C2CC(=O)N(Cc3ccccn3)C2)cs1 (stereo unspecified), Fc1ccc(-c2cccc(CN3CC4CCC(C3)N4c3ccc(C(F)(F)F)cc3)c2)c(F)c1, CC(=O)Nc1cccc(-c2ncc3c(n2)OCCN(CC2CC2)C3=O)c1, CN(C)CC1(O)CCN(C(=O)Cn2cc(C(=O)C3CC3)c3ccccc32)C1 (stereo unspecified), Nc1ncccc1CNC(=O)[C@H]1CCC[C@H](O)C1, COc1ccc(-c2cc(-c3ccncc3)cn3cncc23)cc1, O=C1NCCOCCCN(S(=O)(=O)c2ccccc2)[C@H]2CCCC[C@@H]12, Cc1cc(C(=O)N2CC(N(C(=O)NC(C)C)C3CCOCC3)C2)nn1C, Cc1[nH]c2ccccc2c1CC(=O)NCc1ccccc1-n1cncn1, COC(=O)N1CCN(Cc2cc(=O)c3cc(F)ccc3[nH]2)CC1, CCCN(C)C(=O)c1c(-c2ccc(F)cc2)noc1[C@H](C)O, O=C(NCc1nc(-c2ncccn2)no1)C1CC2(CCNCC2)CN1 (stereo unspecified), CC(C)N1CC[C@@H]2[C@H]1C(=O)NC[C@H](CCC(=O)NCc1ccc(F)cc1)N2C, Cc1cccc(O[C@H]2COCCN(c3nc4ccccc4o3)C2)n1, COc1ccc(NC(=O)C2CCN(C(=O)c3ncn4c3COC(c3ccccc3)C4)CC2)cc1Cl (stereo unspecified), CC1(NC(=O)C2CC2)CN(Cc2nc(-c3ccccc3OCc3ccccc3)cs2)C1, N#Cc1ccccc1-c1cc2c(ccn2Cc2ccncc2)c(N2CCOCC2)n1, COc1cc(CC2(CCC(=O)N3CCC(Oc4cccc(F)c4)CC3)CCC(=O)N2)ccc1F (stereo unspecified), CN1CCN([C@H]2[C@@H]3OC[C@@H](O3)[C@@H](NCc3ccc(-c4ccccc4)cc3)[C@@H]2O)CC1, CC(C)(C)c1nc(C(=O)NCc2cccnc2)n2ccccc12, CN1CCN(C(=O)c2cncc(N[C@H]3C[C@@H]4OCC[C@H]34)n2)CC1, COc1ccc(C(=O)N2CCC3(CCC3OC)CC2)cn1 (stereo unspecified), CCC1(N2CCN(S(=O)(=O)c3cccs3)CC2)CCN(S(C)(=O)=O)C1 (stereo unspecified), Cn1cc(CN[C@H]2C[C@H]3C(=O)NC[C@@H](CCC(=O)NCc4ccccc4)N3C2)c2ccccc21, CCc1nc(-c2c3n(c(=O)n(CC(=O)OC)c2=O)CCCC3)no1, O=C(c1n[nH]c2ccccc12)N1CC2CC(C1)[C@H]1CCCC(=O)N1C2 (stereo partly specified), COCc1nnc2n1CCC(NC(=O)Cn1nc(C(F)(F)F)cc1C)CC2 (stereo unspecified), Cc1ccc(C(C(=O)O)N2CCC(C(=O)N3CCCC3)CC2)c(C)c1 (stereo unspecified), O=C(NCCCn1ccnn1)c1cccc(S(=O)(=O)N2CCOCC2)c1, CC(=O)N1CCC(N2CC[C@H](c3nc4ccccc4s3)C2)CC1, N[C@H]1CN(C(=O)c2cccc(-n3cnnc3)c2)C[C@@H]1c1ccccc1, COCC1CN(Cc2c(C)n[nH]c2C)CC12CCNCC2 (stereo unspecified), COc1ccc(Cn2c3c(c(=O)n2Cc2ccccc2)CCN(C(=O)CCc2cccnc2)C3)cc1, CCn1c(C(=O)OC)c(NC(C)=O)c2cc(NC(C)Cc3ccccc3OC)cnc21 (stereo unspecified), COc1cccc(CN2CC(Oc3ccccc3C(=O)NC3CC3)C2)c1, CN(Cc1cc(C[C@@H]2C[C@H](NC(=O)C(C)(C)C)C2(C)C)no1)c1ccccc1, Cc1cc2nc3n(c(=O)c2n1CC(=O)NC1CCCCC1)CCCCC3, COCCN1CCCCCC(O)c2cc(C(=O)NCc3ccc(F)cc3)ccc21 (stereo unspecified), O=C(CCn1ccn2nc3c(c2c1=O)CCCC3)N1CCSCC1, CCN(C1CCOCC1)C1CN(C(=O)c2ccccn2)C1, CN1CC[C@H]2CN(C(=O)c3scc4c3OCCO4)C[C@@]2(C(=O)O)C1, Cc1cc(C(=O)N2CC[C@H](NS(=O)(=O)c3cn(C)cn3)C[C@H]2C(=O)N[C@H](Cc2c[nH]c3ccccc23)C(N)=O)n(C)n1, Cc1cccc(C(=O)N2CCCCCCN(C)C(=O)[C@@H]3CCC[C@@H]32)c1, CCN(CC)C(=O)[C@@H]1C[C@@H](NC(=O)c2ccn(CC)c(=O)c2)CN1C(C)=O, COC[C@@H]1CN(C(=O)Cc2c(C)noc2C)C[C@H]1c1ccccn1, O=C(NC1CCN(c2ccnc3ccnn23)C1)c1cc(F)ccc1Br (stereo unspecified), COCC(=O)N[C@H]1C[C@@H](CO)N(Cc2scnc2C)C1, COc1ccc2cc(C3CN(C(=O)CNC(=O)C(C)C)CCO3)ccc2c1 (stereo unspecified), COc1ccc(C(=O)Nc2ccc3c(c2)CN(CCc2ccccc2)C(=O)C(C)O3)cc1OC (stereo unspecified), COc1ccc(-c2cn(C)c(=O)n3cc(CN4CCNC(=O)C4)nc23)cn1, CCCC(C)N1CC2(CCN(C(=O)c3cnn4c3CCCC4)CC2)OC1=O (stereo unspecified), CCCN1CC2(CCN(Cc3nc(CCOC)no3)CC2)CC1C(=O)O (stereo unspecified), O=C(Cc1ccsc1)Nc1ccc2c(N3CCCC3)ncnc2c1, CN(C)Cc1nnc(C2CC(NC(=O)Cc3noc4ccccc34)C2)n1C (stereo unspecified), O=C1NC2(CCN(Cc3ccccc3C(F)(F)F)C2)COc2ccccc21 (stereo unspecified), CN(C)C[C@@H]1CN(Cc2ccncc2)C[C@H]1NC(=O)Cc1ccsc1, COCc1ncc(C)n1C1CCCN(C(=O)CCCc2ccccc2)C1 (stereo unspecified), O=C(CC1CCCC1)N1CCCC(c2nn[nH]n2)C1 (stereo unspecified), O=C1c2ccccc2CN1C1CCN(Cc2cccc3ccccc23)CC1, COc1ccc(-c2ccccc2NC(=O)C2CCCN(CC=C(C)C)C2)cc1 (stereo unspecified), O=C1NCCOCCN(S(=O)(=O)c2ccc3c(c2)CCC3)[C@@H]2CCCC[C@H]12, CC(=O)c1cc(C(=O)NCc2c(C)ncc3c2CCNC3)[nH]n1, COc1ccc(C(=O)N2CCC([C@@H]3CNC[C@H]3CO)CC2)cc1, CNC(=O)[C@@H](C1CC1)N1CCC[C@H]1C(=O)NCc1cccnc1, COC(=O)NCC(=O)N1CC[C@@H]2[C@@H](CCC(=O)N2CCc2ccccc2)C1, CCn1c(CN2CCN(c3nc4ccccc4s3)CC2)nnc1C1CC(N)C1 (stereo unspecified), CCn1cc(S(=O)(=O)NCC2Cn3cccc3C(=O)N2C)cn1 (stereo unspecified), COc1ccc(CN2CCCC3(Cc4ccccc4CNC3=O)C2)c(OC)n1 (stereo unspecified), Cc1cc(C)n(CCc2c(-c3ccccc3)ncn2C(C)CCCC(C)(C)O)n1 (stereo unspecified), CCc1nc(-c2c3n(c(=O)n(CC(=O)NC4CCCC4)c2=O)CCCCC3)no1, CC(C)Cc1cc(CN2CCC(CO)(CN3CCCC3)CC2)[nH]n1, OC1(CN2CCC(c3nc(-c4ccccc4)no3)CC2)CNCCOC1 (stereo unspecified), CCN1CC2(CCN(Cc3nc(COC)no3)CC2)CC(c2ccccc2)C1=O (stereo unspecified), Cc1noc(C)c1CCCNC(=O)c1ccc(NC[C@H]2C[C@H]3C=C[C@H]2C32CC2)nc1, CN(C)c1cccc(C(=O)NC2CCN(c3cc(-c4cccs4)[nH]n3)C2)c1 (stereo unspecified), COc1ccccc1-c1ccc(CN2CCCC(c3nc4ccc(C)cc4c(=O)[nH]3)C2)cc1 (stereo unspecified), C[S+](=O)([O-])N1CCC(Cn2ccc3c(N4CCOCC4)nc(-c4cccc5[nH]ncc45)cc32)CC1, O=C(c1ccccn1)N1CCCC2(CNc3ccccc3[S+](=O)([O-])N2)C1 (stereo unspecified), CN1CCCC(CN(C)C(=O)c2cc(-c3cnn(CCO)c3)nc3ccccc23)C1 (stereo unspecified), Cc1cnc(C2CC2)n1C1CCCN(C(=O)c2ccoc2)C1 (stereo unspecified), COc1ccc(C(=O)N2CCC3(CC2)OCC(C(=O)NC2CC2)N3C(=O)c2cccc(C)c2)cc1 (stereo unspecified), Cc1ccsc1CN1CCc2nc(N3CCOCC3)[nH]c(=O)c2CC1, O=C1NC2(CCCN(Cc3cncs3)C2)COc2ccccc21 (stereo unspecified), CCS(=O)(=O)Nc1ccc(C)n(CC(=O)NC2CCCCC2)c1=O
